Test results reported in PMC7819943, “Rice protein-binding microarrays: a tool to detect cis-acting elements near promoter regions in rice”.
In all, about 35,000 sequences were measured (“fluorescence intensity (a.u.)”: median about 10,000, highest 2% from about 52,000 on). The list comes from a sample in which the highest values are over-represented; it also holds similar and randomly drawn sequences.

Biological target: T1, OsWOX13 (Oryza sativa, UniProt Q5QMM3 1-267)
T1 sequence: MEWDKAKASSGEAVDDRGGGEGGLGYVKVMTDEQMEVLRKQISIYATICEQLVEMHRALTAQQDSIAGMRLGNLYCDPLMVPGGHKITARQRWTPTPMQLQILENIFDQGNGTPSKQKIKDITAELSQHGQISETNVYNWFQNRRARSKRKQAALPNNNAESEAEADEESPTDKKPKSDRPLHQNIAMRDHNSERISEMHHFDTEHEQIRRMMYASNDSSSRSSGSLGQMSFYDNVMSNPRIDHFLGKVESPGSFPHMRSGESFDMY
Assay: protein-binding microarray (RPBM); PBS, 2% BSA, 51.3 ng/ul salmon testes DNA, 50 uM zinc acetate, 200 nM TF, 25 C, 1 h; high values mean tight binding
Conditions: protein: recombinant; tags: N-terminal polyhistidine and DsRed monomer fusion (pET32a); label: CyDye5-dUTP incorporated in the synthesized complementary strand; 3' TTTTT single-stranded linker to array surface; dsDNA, one strand shown
Procedure, shortened: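 The binding signal is fluorescence intensity per feature, in arbitrary units, read on an Axon 4000B scanner. Polyhistidine- and DsRed-tagged transcription factors (N-terminal fusions) from E. coli BL21-CodonPlus were purified on Ni–NTA and applied at 200 nM for 1 h at 25 °C to a double-stranded, BSA-blocked custom Agilent array in buffer with 50 µM zinc acetate.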

Sequence | binding signal
ATGAAAGGAGTTGATTTGCACCGGTTTTCAAAGATGAAAACGGAGTCACCTAGTGCAG | 3470 fluorescence intensity (a.u.)
GGTTGATTGTGAAGTTAATTATTTAACATCTCAATTATAACGGAGTCACCTAGTGCAG | 32800 fluorescence intensity (a.u.)
ATGATTAATACTTAATTAATTATGTGCGCTCATGGATCACCGGAGTCACCTAGTGCAG | 56400 fluorescence intensity (a.u.)
GCAATCTTTCATTATCATAATTGGTCGTAGCTTTAATTACCGGAGTCACCTAGTGCAG | 8430 fluorescence intensity (a.u.)
CCCCATCGTCACTTATAATTTATGAATAAAACTTTTAGATCGGAGTCACCTAGTGCAG | 4840 fluorescence intensity (a.u.)
CCGTCGCCTGATGGAGCAGAATCGTGAAACACGTTGTAAGCGGAGTCACCTAGTGCAG | 57800 fluorescence intensity (a.u.)
TTCTGAATGTGATTGAATTAATTGGACTTGCGTTGACCTTCGGAGTCACCTAGTGCAG | 59500 fluorescence intensity (a.u.)
TTATATTAATTGATGGTCATTATTGTTGGAGATTATATTGCGGAGTCACCTAGTGCAG | 60800 fluorescence intensity (a.u.)
GTTATGTAATTAAAACGTTGTTTTCTTCTAATATATTGTCCGGAGTCACCTAGTGCAG | 7150 fluorescence intensity (a.u.)
TATTTTGTAATCATTTGTTTTATATTTGAATTCCTGTCAGCGGAGTCACCTAGTGCAG | 3710 fluorescence intensity (a.u.)
CCCTAATCCCATTTAATCAGCACAGCTTCTTAATTACTCCCGGAGTCACCTAGTGCAG | 6810 fluorescence intensity (a.u.)
TAATAACTTATACTGATATTGATTACTCCCTCCATCCCTACGGAGTCACCTAGTGCAG | 11800 fluorescence intensity (a.u.)
AAGCCTAATTAATCCATCCTTAGCAGATGTGGGTTACCGTCGGAGTCACCTAGTGCAG | 8630 fluorescence intensity (a.u.)
AGGCTAATTAACAGAGAGGGGACAATATGCAACAACGTATCGGAGTCACCTAGTGCAG | 24000 fluorescence intensity (a.u.)
AAGAAGAATCTATCTATCTATCTATCTATCAATCTCTATACGGAGTCACCTAGTGCAG | 3320 fluorescence intensity (a.u.)
AACTAAAACACAGAAATTGATAGTCCAGCAAAACTAGCCCCGGAGTCACCTAGTGCAG | 5180 fluorescence intensity (a.u.)
GCCCTTGATTTCTGACTAGATTTGTGTTATTCTACTTACACGGAGTCACCTAGTGCAG | 27200 fluorescence intensity (a.u.)
GAGCAGATGATTAGTGAAGGTGTAACCCCTAACATCGTTACGGAGTCACCTAGTGCAG | 12900 fluorescence intensity (a.u.)
TTTTAGGATGATTTAATTGTAAATTTAAAATTAAAATGGTCGGAGTCACCTAGTGCAG | 35400 fluorescence intensity (a.u.)
ACCCACCCTTCAATTAGCCTGTGAATTACTACTTTCTAATCGGAGTCACCTAGTGCAG | 7460 fluorescence intensity (a.u.)
AAAATTATATAATTATAATTTATTTTATTGCAACTTGATTCGGAGTCACCTAGTGCAG | 27000 fluorescence intensity (a.u.)
CATATTGACAGCTTTGTAATTGCATTTGACAGGTTCAACCCGGAGTCACCTAGTGCAG | 60500 fluorescence intensity (a.u.)
GGGTGATATAAATTAGGAGGTGATAATAATTATTTCTTGGCGGAGTCACCTAGTGCAG | 26700 fluorescence intensity (a.u.)
CCTGTTGATTGGATATCTGGAACCTGAAATCCTGAATACGCGGAGTCACCTAGTGCAG | 55800 fluorescence intensity (a.u.)
CATTAATTAAACTAACCCATCCATTGATTGATTATCAGTGCGGAGTCACCTAGTGCAG | 63500 fluorescence intensity (a.u.)
GTAGATAGATGGCACATTGGCAGTGATGGCTGTGTACAGTCGGAGTCACCTAGTGCAG | 8260 fluorescence intensity (a.u.)
CCAATTGACTATATATAACATAGTACTTGCTAGCTTAATTCGGAGTCACCTAGTGCAG | 3640 fluorescence intensity (a.u.)

Sequence | binding signal
ACAAAACAAATTACAGATTCCGCCTGCAAATTATGAGACACGGAGTCACCTAGTGCAG | 6510 fluorescence intensity (a.u.)
TATCACTAATAATTTAGCTCAGTTTGACAAGACGGATATCCGGAGTCACCTAGTGCAG | 4380 fluorescence intensity (a.u.)
ACATGTTTTATCAATTAGTAGTATGGGCATATTACTAGTGCGGAGTCACCTAGTGCAG | 17800 fluorescence intensity (a.u.)
GCAAATTGATAATTGAAACAGAATTCAGTCGTTTGTACAGCGGAGTCACCTAGTGCAG | 62700 fluorescence intensity (a.u.)
AGTAATTTACTTGCTAGCTTGCAACTATTTCTTAGTACATCGGAGTCACCTAGTGCAG | 3460 fluorescence intensity (a.u.)
TATTAAATTGGCTATAGGTGATTTGGAGCTAATAGTTAGCCGGAGTCACCTAGTGCAG | 24000 fluorescence intensity (a.u.)
TTAAATCAATAATTAAATATATTTTCATAATAAATTTGTGCGGAGTCACCTAGTGCAG | 27500 fluorescence intensity (a.u.)
AGAATAATTATTTAAGTTAAGGTGTGTCACACCCCAATCCCGGAGTCACCTAGTGCAG | 25100 fluorescence intensity (a.u.)
CTTTAATTACCACCCGATCTCACCAACAAGCGGGGCAGCTCGGAGTCACCTAGTGCAG | 20400 fluorescence intensity (a.u.)
AGAAATTGATTATGGATGAGTGCCCTTCTGCCTATTATGTCGGAGTCACCTAGTGCAG | 55900 fluorescence intensity (a.u.)
CAAAGATTTCACTGTTTAATCTAATCTTGTGGATTTTATGCGGAGTCACCTAGTGCAG | 3590 fluorescence intensity (a.u.)
AATTCTGTGATTAGCGGGTGCTTTTCGAATGGATGGCATGCGGAGTCACCTAGTGCAG | 29200 fluorescence intensity (a.u.)
AGTCAGATGCTCATAATTGAAAGAAATGCTAGGGCCTGAACGGAGTCACCTAGTGCAG | 15200 fluorescence intensity (a.u.)
TTAAAATTATTTTATAATTAATATTTATTATTATTATTAGCGGAGTCACCTAGTGCAG | 12400 fluorescence intensity (a.u.)
AGTAAAATGATTTGTAGTGTTAATAATAAAGAATAAATTACGGAGTCACCTAGTGCAG | 10000 fluorescence intensity (a.u.)
TTTAATCACTAATTAATTGTTGATTAGCGGCAAGTGTGACCGGAGTCACCTAGTGCAG | 63800 fluorescence intensity (a.u.)
TTATGGCTAATCATGAACTAATTAGACTCAAAAGATTCGTCGGAGTCACCTAGTGCAG | 23700 fluorescence intensity (a.u.)
TTTAATTTTGAATTTTAATTAATTGGAGTTTACACGGACTCGGAGTCACCTAGTGCAG | 39800 fluorescence intensity (a.u.)
TGGACATTGACAAAATCACAGATCCAGTAAGTACTAGTATCGGAGTCACCTAGTGCAG | 3170 fluorescence intensity (a.u.)
CATAAATTTTCCGTGCCAACTTTGATCATCCGTTTTATTTCGGAGTCACCTAGTGCAG | 5660 fluorescence intensity (a.u.)
CTAATCTAATCATCGGATTAGGAAATAAGTAAGCAAACAACGGAGTCACCTAGTGCAG | 6880 fluorescence intensity (a.u.)
TATGGTTAATTATGTATTTATCGACAACGGGATGTTCGTACGGAGTCACCTAGTGCAG | 15000 fluorescence intensity (a.u.)
GTAATTGATTTTCTGGCGCGATTAAGAGCTTGGTATATAGCGGAGTCACCTAGTGCAG | 59200 fluorescence intensity (a.u.)
TTGTGACTTGACTTTGCCAATCTTAGTCTATTTTCTCGAGCGGAGTCACCTAGTGCAG | 5270 fluorescence intensity (a.u.)
GTTGATTTGTGTTTTGACTTTTGAAAAGACTACTGTTACTCGGAGTCACCTAGTGCAG | 27500 fluorescence intensity (a.u.)
GTTTAAAGAAATTGATGAAAGAAAAGCTTCATTGTTGGCTCGGAGTCACCTAGTGCAG | 6180 fluorescence intensity (a.u.)
TACCCATCTTCCATTGACAGACAATTGGGCCCCACTCCGCCGGAGTCACCTAGTGCAG | 7450 fluorescence intensity (a.u.)
